Data on 33 compounds can be found in PubChem BioAssay (NCATS).

Each structure is given as a SMILES string. Values joined by “and” are separate entries in the source; they are usually repeats but may differ in a detail not shown here. Identical values can stand only once. Inconclusive results are not listed. A call without a number means that no potency is given here. The source holds several records for some structures; these can differ, active in one and inactive in another. Active and inactive are the calls of the source. Calls follow the shape of the dose curve; as a rule, active = well fitted inhibition curve with a large enough effect; inconclusive = small, poorly fitted or top-dose-only effect; inactive = no such curve, though single readings can be large or run the other way.
Potency is read from the fitted curve at half-maximal effect.

The assay is described as follows: Primary qHTS for inhibitors of nuclear receptor binding SET domain protein 2 (NSD2) in an RCH-ACV wild type WT cells (2C) (AID 1645877). Also: nearly all actives have a fitted effect of over 70% in size. The settings on record: RCH-ACV (leukaemia line) NSD2 WT (2C) viability, CellTiter-Glo, 72 h; series mostly up to 44.9 µM.
Consider `N[C@@H]1CONC1=O`, for which the Potency entry was “inactive”.
As to `CNC[C@H](O)c1cccc(O)c1`, the Potency result was “inactive”.
Turning to `O=C1[C@H](Cc2ccc(O)cc2)N2C(=O)CCN(C(=O)NCc3ccccc3)[C@H]2CN1Cc1cccc2ccccc12`, the Potency was 3.72 µM (active).
Take `CC[C@H](Nc1ncnc2nc[nH]c12)c1nc2cccc(F)c2c(=O)n1-c1ccccc1`: the Potency was 231 nM (active) and 1.18 µM (active); the activity change, negative = cell killing was -1.09% [at 9.23 µM] (inactive).
Take `S=C(NCc1ccc2c(c1)OCO2)N1CCN(c2ncnc3c2oc2ccccc23)CC1`: the Potency was 8.17 µM (active).
On the same count and under the same terms, the result for `CCc1ccc(CCOc2ccc(CC3SC(=O)NC3=O)cc2)nc1` (centres undefined) reads “inactive”.
With `O=C(O)[C@@H](c1ccc(OCc2ccc3ccccc3n2)cc1)C1CCCC1`, the Potency entry was “inactive”.
Turning to `CS(=O)(=O)Oc1ccc2c(NC(N)=O)c(C(=O)c3ccc(Cl)cc3Cl)oc2c1`, the Potency result is “inactive”.
In the case of `CCn1cc(C(=O)O)c(=O)c2cc(F)c(N3CCNC(C)C3)c(F)c21` (centres undefined), the Potency result is “inactive”.
As to `CC(C)(C)NCC(O)c1ccc(O)c(CO)c1` (centres undefined), the Potency result was “inactive”.
Take `O=C(Nc1cccnc1)N1CCC(Cc2cccc(Oc3ccc(C(F)(F)F)cn3)c2)CC1`: the Potency was 5.25 µM (active).
Turning to `NC(=O)c1ccc(-c2nc(-c3ccc4c(c3)OCCO4)c(-c3ccccn3)[nH]2)cc1`, the Potency entry is “inactive”.
As for `OCCn1cc(-c2cnc3nnn(Cc4ccc5ncccc5c4)c3n2)cn1`, the Potency entry was “inactive”.
On to `CC(C)OC(=O)C1=CN(C(=O)c2ccc(F)c(F)c2)CC(C)(C)c2c1[nH]c1ccccc21`, for which the Potency result is “inactive”.
On the same count and under the same terms, the result for `COCCNCCCn1c(C(=O)CF)c(-c2ccc(C)cc2)c2c(N)ncnc21` reads 16.6 µM (active); that for `CCC(=O)N[C@H]1CC[C@H](C(=O)N(C)c2ccc(-c3nc4ccccc4o3)cc2)C1`, 18.6 µM (active).
Turning to `Cc1n[nH]c(C)c1Cc1sc2c(c1C(=O)N1C[C@H](O)CO1)c(=O)n(C)c(=O)n2CC(C)C`, the Potency entry is “inactive”.
The same measure, in the same setting: under `Cc1ccc(NC(=O)c2cccc(C(C)(C)C#N)c2)cc1Nc1ccc2ncn(C)c(=O)c2c1` stands 13.2 µM (active).
Turning to `Cc1[nH]c(=O)c(C#N)cc1-c1ccncc1`, the Potency entry was “inactive”.
Turning to `CCOc1ccn(-c2ccc(F)cc2)c(=O)c1C(=O)Nc1ccc(Oc2ccnc(N)c2Cl)c(F)c1`, the Potency was 8.17 µM (active) and 7.42 µM (active).
Still for that read-out and setting: under `CC1(C)CNc2cc(NC(=O)c3cccnc3NCc3ccncc3)ccc21` stands “inactive”; under `Cc1cn[nH]c1`, “inactive”.
Same read-out and setting: under `NC(=O)C1CCCc2c1[nH]c1ccc(Cl)cc21` (centres undefined) stands “inactive”; under `Oc1cccc(-c2nc(N3CCOCC3)c3oc4ncccc4c3n2)c1`, 0.166 µM (active); under `O=c1[nH]c(-c2ccc(C(F)(F)F)cc2)nc2c1CSCC2`, “inactive”.
As to `CC(C)NCC(O)COc1ccc(COCCOC(C)C)cc1` (centres undefined), the Potency entry is “inactive”.
Take `O=C(O)CCc1ccc(NCc2cccc(Oc3ccccc3)c2)cc1`: the Potency result was “inactive”.
As to `Nc1ncnc2nc(-c3ccc(N4CCOCC4)nc3)cc(-c3cccc(Br)c3)c12`, the Potency was 20.9 µM (active).
For `O=C(C1CC1)N1CC[C@@H](Cn2c(-c3ccc(-c4ccc5occc5c4)cc3)nc3cnccc32)C1`, the Potency is 16.6 µM (active).
`CCn1c(-c2nonc2N)nc2c(C#CC(C)(C)O)ncc(OC[C@H]3CCCNC3)c21`: the Potency was 1.18 µM (active).
Regarding `C[C@]12CCC(=O)C=C1CC[C@@H]1[C@@H]2[C@@H](O)C[C@@]2(C)[C@H]1CC[C@]2(O)C(=O)CO`, the Potency is 1.68 µM (active) and 296 nM (active).
For the compound `CN[C@@H](C)C(=O)N[C@H]1CCCC[C@H]2CC[C@@H](C(=O)N[C@@H](c3ccccc3)c3cn(CCCCc4ccc(CCCCn5cc([C@@H](NC(=O)[C@@H]6CC[C@@H]7CCCC[C@H](NC(=O)[C@H](C)NC)C(=O)N76)c6ccccc6)nn5)cc4)nn3)N2C1=O`, the Potency entry was “inactive”.
As for `COc1ccc(-c2ccc3c(N4CCOCC4)nc(N4C[C@@H](C)O[C@@H](C)C4)nc3n2)cc1CO`, the Potency entry is “inactive”.
